Results on 40 molecules are retold here after PubChem BioAssay (NCATS).

A number with no mark means an inactive call. Active and inactive are the calls of the source. The call rests on the fitted dose curve; in most records, active means well fitted activation curve with a large enough effect; inconclusive means small, poorly fitted or top-dose-only effect; inactive means no such curve, though single readings can be large or run the other way.
Potency means the concentration at half of the fitted maximal effect.

Sequence of Cytochrome P450 3A4 (Homo sapiens) (P08684 whole entry, looked up): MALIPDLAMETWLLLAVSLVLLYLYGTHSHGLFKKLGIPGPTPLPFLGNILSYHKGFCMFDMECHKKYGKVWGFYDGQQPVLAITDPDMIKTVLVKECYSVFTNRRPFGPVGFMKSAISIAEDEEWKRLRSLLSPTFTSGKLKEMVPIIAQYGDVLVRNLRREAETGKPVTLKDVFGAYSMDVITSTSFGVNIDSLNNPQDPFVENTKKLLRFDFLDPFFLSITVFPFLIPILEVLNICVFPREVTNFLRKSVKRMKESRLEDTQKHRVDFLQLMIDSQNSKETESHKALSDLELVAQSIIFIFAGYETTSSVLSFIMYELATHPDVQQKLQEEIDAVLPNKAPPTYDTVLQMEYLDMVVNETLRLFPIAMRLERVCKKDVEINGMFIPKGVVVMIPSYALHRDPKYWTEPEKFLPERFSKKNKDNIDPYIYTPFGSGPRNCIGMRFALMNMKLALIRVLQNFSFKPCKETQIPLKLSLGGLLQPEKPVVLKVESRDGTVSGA

In the experiment the target is Cytochrome P450 3A4 (Homo sapiens) (UniProt P08684). As to the kind of experiment: qHTS Assay for Activators of Cytochrome P450 3A4 (AID 885). Further: nearly all actives have a fitted effect of over 65% in size. Conditions: recombinant CYP3A4, Luciferin-PPXE luminescence, 60 min; series mostly up to 57.1 µM; activity change, positive = activation: at the top concentration. Here is the method:
NIH Molecular Libraries Screening Centers Network [MLSCN]
NIH Chemical Genomics Center [NCGC]
The P450 gene superfamily is involved in the metabolism and clearance of xenobiotics. This assay used human CYP3A4 to measure the dealkylation of luciferin-6' phenylpiperazinylyl (Luciferin-PPXE; […]) to luciferin. The luciferin is then measured by luminescence after the addition of a luciferase detection reagent. Luciferin-PPXE concentration in the assay was equal to its KM for CYP3A4. Inhibitors and some substrates limit the production of luciferin, and decrease measured luminescence; activators increase the production of luciferin and luminescence.
NCGC Assay Protocol Summary:
Two uL of enzyme and substrate mix (final concentrations: 20nM CYP3A4, 25uM Luciferin-PPXE, 200mM KPO4) were dispensed into a white, solid bottom 1536-well microtiter plate. 23nL of compound was transferred by a pin tool. The plate was incubated at RT for 10 min. Two uL of an NADPH regeneration solution (Promega supplied reagent) was dispensed and the reaction was allowed to continue for 60 min at RT. Then the reaction was stopped by reconstituted luciferin detection buffer. After another 20 min of incubation the plate was read on the ViewLux (Perkin Elmer) at 60 sec exposure and 2x2 binning. This protocol was carried out with Promega-Glo reagents and further information can be found at http://www.promega.com/tbs/tb325/tb325.pdf. Data were normalized to the to AC100 inhibition (57 uM ketoconazole).
Keywords: P450, CYP2D6, Luciferase, MLSMR, MLSCN, NIH Roadmap, qHTS, NCGC
For orientation: qHTS replaces the single test concentration by a dilution series.
With `COc1ccc(C(=O)N2CCC3(CCN(Cc4ccncc4)CC3)CC2)cc1`, the “activity change, positive = activation” value is -85.7%. The same measure, in the same setting: the figure for `COCCn1c(=O)c(C)nc2cnc(OC)nc21` is -36.9%. Same read-out and setting: as for `O=C(Nc1cccc(F)c1)N1CCCC2(CCN(C(=O)c3cc(C(F)(F)F)cc(C(F)(F)F)c3)CC2)C1`, the figure is -102%.

Take `O=C1C=C(O)c2ccccc2C1=O`: the “activity change, positive = activation” value is -47.5%. In the case of `CS(=O)(=O)Nc1cccc(-c2nccc(Nc3ccc(F)cc3)n2)c1`, the “activity change, positive = activation” value is -95%. For the molecule `Cc1cnc(CNc2ncnc3ccc(-c4ccc5c(c4)OCO5)cc23)cn1`, the “activity change, positive = activation” value is -95%. The same measure, in the same setting: as for `N#Cc1cccc(NC(=O)N2CCCC3(CCN(C(=O)c4cc(C(F)(F)F)cc(C(F)(F)F)c4)CC3)C2)c1`, the figure is -82%. As to `O=c1c(-c2cccs2)nc2cnc(Nc3ccccc3)nc2n1C[C@H]1CCCO1`, the “activity change, positive = activation” value is -45.7%. Take `COc1ccc(C(=O)N2CCC[C@@]3(CCN(CC(C)C)C3)C2)cc1`: the “activity change, positive = activation” value is -85.5%. Same read-out and setting: the figure for `Cn1c(=O)c(-c2cccc(F)c2)nc2cncnc21` is -55.2%. On the same count and under the same terms, as for `CN(Cc1ccco1)c1cc(-c2cccc(NS(C)(=O)=O)c2)ncn1`, the figure is -71.7%. Regarding `O=C(Oc1ccccc1)N1CCC2(CC1)CN(c1ccccn1)C2`, the Potency is 15.8 µM (active). With `COCC(=O)N1CCC2(CCN(Cc3ccncc3)CC2)CC1`, the “activity change, positive = activation” value is -35.7%. Same read-out and setting: the figure for `COc1ccc2[nH]cc(CCNc3ccnc(-c4cccc(NS(C)(=O)=O)c4)n3)c2c1` is -50.3%; for `COc1ccc(CNc2nc(-c3cccc(C#N)c3)nc3ccccc23)c(OC)c1` it is -91.2%; for `Cc1nc2cnc(Nc3ccccc3)nc2n(CCc2ccccc2)c1=O` it is -30.4%. The same measure, in the same setting: the figure for `CS(=O)(=O)N1CCC2(CCCN(C(=O)Nc3cccc(F)c3)C2)CC1` is -54%; for `COc1ccc(Oc2ncc3ncc(=O)n(C4CC4)c3n2)cc1` it is -49.4%; for `CN(C)c1ncnc2ccc(-c3cccc(C#N)c3)cc12` it is -73.3%.

In the case of `COc1ccccc1CNc1nc(-c2ccc3c(c2)OCO3)nc2ccccc12`, the “activity change, positive = activation” value was -96.9%.

On to `Cc1ccccc1-c1nc(N(C)Cc2ccco2)c2ccccc2n1`, for which the “activity change, positive = activation” value was -53.9%. Still for that read-out and setting: as for `Cc1ccccc1-c1nccc(NCc2cccnc2)n1`, the figure is -100%. Still for that read-out and setting: as for `COc1ccc(NC(=O)N2CCCC3(CCN(C(=O)c4cccc(F)c4)CC3)C2)cc1`, the figure is -59.4%. For `Cn1cccc1C(=O)N1CCC2(CCCN(C(=O)Nc3ccccc3)C2)CC1`, the “activity change, positive = activation” value is -35.4%. As to `COc1ccc(Oc2ncc3nc(-c4cccs4)c(=O)n(C)c3n2)cc1`, the “activity change, positive = activation” value was -72.7%. For `O=C(Nc1ccccc1)N1CCCC2(CCNCC2)C1`, the “activity change, positive = activation” value is -45.7%. Still for that read-out and setting: as for `COc1cccc(-c2cc(NCc3cccnc3)ncn2)c1`, the figure is -99.7%; as for `COCCNc1ncnc2ccc(-c3c(C)noc3C)cc12`, -55%. The same measure, in the same setting: as for `Cc1noc(C)c1-c1nc(Nc2ccccc2)c2ccccc2n1`, the figure is -65.3%; as for `O=c1c(-c2ccc(Cl)cc2)nc2cncnc2n1Cc1ccc(F)cc1`, -53.9%; as for `N#Cc1cccc(NC(=O)N2CCCC3(CCN(C(=O)c4csnn4)CC3)C2)c1`, -44.1%. Same read-out and setting: as for `OCCN1CCN(CC/C=C2\c3ccccc3Sc3ccc(C(F)(F)F)cc32)CC1`, the figure is -87.8%.

Take `CCCCCN(CCCCC)C(=O)[C@H](CCC(=O)O)NC(=O)c1ccc(Cl)c(Cl)c1`: the “activity change, positive = activation” value is -63.3%. In the case of `COc1ccccc1-c1cc(-n2ccnc2)ncn1`, the “activity change, positive = activation” value was -101%.

Regarding `O=c1c(CCc2ccccc2)nc2cncnc2n1-c1ccccc1`, the “activity change, positive = activation” value was -45.7%. Turning to `CS(=O)(=O)N1CCC[C@@]2(CCN(C(c3ccccc3)c3ccccc3)C2)C1`, the “activity change, positive = activation” value was -64.2%. Still for that read-out and setting: as for `O=C(c1cccc(F)c1)N1CCC2(CCCN(c3ccccc3)C2)CC1`, the figure is -59.5%. `COc1ccccc1CNc1ncnc2ccc(-c3c(C)noc3C)cc12`: the “activity change, positive = activation” value was -103%. On the same count and under the same terms, the figure for `O[C@@](CCN1CCCCC1)(c1ccccc1)C1CCCCC1` is -34.7% [at 25.6 µM]. `N[C@H](C(=O)N[C@@H]1C(=O)N2C(C(=O)O)=C(Cl)CS[C@@H]12)c1ccccc1`: the “activity change, positive = activation” value is -54.3%.
